Laboratory results taken from PubChem BioAssay AID493168 (National Center for Advancing Translational Sciences (NCATS), 2011).
Inconclusive results are not listed. Active and inactive are the calls of the source. Calls come from the whole dose curve; as a rule, active = well fitted inhibition curve with a large enough effect; inconclusive = small, poorly fitted or top-dose-only effect, or effect the other way; inactive = flat fitted curve, though single readings scatter.

Biological target: Ubiquitin carboxyl-terminal hydrolase 2 (Homo sapiens) (UniProt O75604)
Assay: Confirmation Assay for Inhibitors of Ubiquitin-specific Protease USP2a Using CHOP2 as the Reporter; note: nearly all actives have a fitted effect of over 55% in size;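 for activity change, negative = inhibition: plate controls were DMSO wells for no effect and full inhibition by NEM control for full effect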
Settings: USP2 core, Ub-CHOP2 coupled reporter fluorescence; series mostly up to 38.3 µM; activity change, negative = inhibition: at the top concentration
Outline: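 USP2 core (10 nM final) was preincubated with compound for 30 min at RT in Tris-HCl pH 8.0, CaCl2, beta-mercaptoethanol, CHAPS. Ub-CHOP2 and reporter substrate (25 nM final each) were added, and fluorescence (Ex 485/Em 531 nm) was read after 60 min.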
Potency is the fitted concentration of half-maximal effect.

Chain of Ubiquitin carboxyl-terminal hydrolase 2 (Homo sapiens) (O75604 whole entry, looked up): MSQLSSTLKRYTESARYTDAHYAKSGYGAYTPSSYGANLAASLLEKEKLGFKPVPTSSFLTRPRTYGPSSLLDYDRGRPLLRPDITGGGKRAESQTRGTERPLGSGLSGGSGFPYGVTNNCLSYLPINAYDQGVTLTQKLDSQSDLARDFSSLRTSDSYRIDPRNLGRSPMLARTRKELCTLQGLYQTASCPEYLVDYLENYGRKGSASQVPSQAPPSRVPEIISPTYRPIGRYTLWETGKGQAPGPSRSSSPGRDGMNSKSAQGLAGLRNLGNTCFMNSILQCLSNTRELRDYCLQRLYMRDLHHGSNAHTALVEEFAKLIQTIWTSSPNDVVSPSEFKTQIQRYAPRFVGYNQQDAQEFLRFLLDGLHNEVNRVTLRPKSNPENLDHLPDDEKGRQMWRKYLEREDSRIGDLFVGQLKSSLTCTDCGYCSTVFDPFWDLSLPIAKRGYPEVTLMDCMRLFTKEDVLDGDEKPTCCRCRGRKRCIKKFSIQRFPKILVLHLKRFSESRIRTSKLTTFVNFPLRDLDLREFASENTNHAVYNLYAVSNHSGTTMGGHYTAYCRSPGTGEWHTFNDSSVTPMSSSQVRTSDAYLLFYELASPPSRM

Activity change, negative = inhibition, inactive:
O=C(Nc1ccc(N2CCCC2)c(Cl)c1)c1ccc(Br)o1 4.08%
O=C(Cc1cc(=O)[nH]c(=O)[nH]1)NCC1CCCO1 (stereo not given) 2.54%
O=C(CSc1ncn[nH]1)Nc1ccc(Br)cc1F 2.32%
CCOc1ccc2[nH]c(=O)c(CN(Cc3nnnn3Cc3ccco3)C3CCCCC3)cc2c1 -11.1%
O=S(=O)(Nc1cccc(-c2cn3c(n2)SCC3)c1)c1ccc(F)cc1F -19.9%
COc1ccc(CCN2C(=O)/C(=C\c3ccco3)SC2=S)cc1OC -2.75%
COc1ccc(S(=O)(=O)NCCSCc2ccco2)cc1OC -14.5%
COc1cc(C)c(S(=O)(=O)NCc2ccc3c(c2)OCO3)cc1C 5.8%
CC1CCCC(N2CCN(C(=O)c3cccc(F)c3)CC2)C1 (stereo not given) -0.437%
Cn1c(=O)c2c(nc(CN3CCN(C(=O)c4ccco4)CC3)n2CCCc2ccccc2)n(C)c1=O 1.35%
CCCNC(=O)CS(=O)Cc1nc(-c2ccccc2C)oc1C (stereo not given) 1.7%
CCCc1nc(SCC(N)=O)[nH]c(=O)c1CC 5.12%
O=C(CSc1nc2ccccc2c(=O)n1CC1CCCO1)NCc1ccccc1 (stereo not given) 2.33%
CC(C)CC(c1nnnn1CC1CCCO1)N1CCN(c2nc3ccccc3s2)CC1 (stereo not given) -1.59%
CC(OC(=O)c1nsc(Cl)c1Cl)C(=O)NCc1ccco1 (stereo not given) -1.99%
O=c1oc2ccccc2n1Cn1c(=O)oc2ccccc21 2.63%
Cc1cc(C)n2nc(S(=O)(=O)NCCc3ccccc3)nc2n1 -0.0643%
COC(=O)C1CCN(C(=O)COC(=O)CC(NC(N)=O)c2ccc(Cl)cc2)CC1 (stereo not given) 1.45%
COC(=O)N/N=C\c1cc(Br)ccc1OCc1ccccc1 -1.87%
CN(C)CCOCCP(=O)(c1ccccc1)c1ccccc1 3.55%
O=[N+]([O-])c1c(NCCO)cc(N2CCN(Cc3ccc4c(c3)OCO4)CC2)c2nonc12 0.18%
Cc1cc(N2CCC(C(=O)NC3CC3)CC2)nc(-c2ccccc2)n1 4.66%
CCCCn1c(SCC(=O)N2CCC(C)CC2)nc2cc(S(N)(=O)=O)ccc21 -1.05%
O=c1cc(CO)oc(CN2CCN(Cc3ccccc3)CC2)c1O -0.374%
O=C(Nc1cccc(Cl)c1)Nc1nnc(CC2=CCCCC2)s1 1.35%
O=C(NCCOC(=O)c1ccccc1C(=O)OCCNC(=O)c1cccnc1)c1cccnc1 -4%
Cc1n[nH]c(C)c1S(=O)(=O)N1CCCC(C(=O)NC2CCCc3ccccc32)C1 (stereo not given) -2.73%
COc1ccc(NC(=S)NC(=O)/C=C/c2ccco2)cc1 4.1%
CCCOc1ccc(/C=C2\SC(=S)N(CC3CCCO3)C2=O)cc1 (stereo not given) -1.61%
COC(=O)c1nnn(-c2nonc2N)c1CSc1ccccn1 -1.34%
O=C(CCNc1cccc(Cl)c1)c1ccco1 -4.03%
CCOC(=O)C1CCN(C(=O)COC(=O)c2c(C)c(CC)nc3ccccc23)CC1 -0.67%
C[C@H](CO)N1C[C@H](C)[C@@H](CN(C)S(=O)(=O)c2cn(C)cn2)Oc2ccc(NC(=O)Cn3cnnn3)cc2C1=O 4.41%
COC(=O)c1[nH]c2ccc(C)cc2c1NC(=O)CN1CCCc2ccccc21 -19.6%
CNc1nc(OCCNC(=O)Nc2ccccc2)nc(N2CCOCC2)n1 -0.528%
S=c1[nH]nc(-c2cc(-c3ccco3)[nH]n2)n1-c1cccc2ccccc12 -3.18%
O=C(Cc1ccccc1)Nc1cccc(N2CCCC2)c1 -9.77%

Potency, active:
C#CCOCCOCCOCCNc1nc(N2CCN(C(=O)CCCCCCCCCCNC(=O)Cn3cc(CCCCCN)nn3)CC2)nc(N2CCN(C(=O)CCCCCCCCCCNC(=O)Cn3cc(CCCCCN)nn3)CC2)n1 10.4 µM
CCOc1cc(/C=C2\C(=O)N(c3nc(-c4ccc(Br)cc4)cs3)N=C2c2ccccc2)ccc1O 4.65 µM
Cc1cc(/C=C2\C(=N)N3N=C(c4ccco4)SC3=NC2=O)c(C)n1Cc1ccccc1 16.5 µM
